High-throughput results as filed in PubChem BioAssay.
Mtb FBA inh: inhibits M. tuberculosis FBA enzyme. inhibition, % at 1 µM. 360,000 compounds, 2.3% hits. purified M. tuberculosis FBA, fluorescence read-out; in the data active = inhibition above about 27%
Target sequence (P9WQA3 whole entry, looked up): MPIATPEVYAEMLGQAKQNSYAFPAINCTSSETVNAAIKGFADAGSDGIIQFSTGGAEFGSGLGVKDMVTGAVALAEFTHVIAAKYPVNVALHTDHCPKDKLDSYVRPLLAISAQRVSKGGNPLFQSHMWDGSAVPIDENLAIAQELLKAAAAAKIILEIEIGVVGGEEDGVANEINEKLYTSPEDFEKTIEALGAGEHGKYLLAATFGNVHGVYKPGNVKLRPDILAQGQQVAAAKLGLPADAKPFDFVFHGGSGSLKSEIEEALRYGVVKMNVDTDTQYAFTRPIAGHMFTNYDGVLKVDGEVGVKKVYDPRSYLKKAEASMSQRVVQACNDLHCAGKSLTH
PfHsp40 yeast: rescue of PfHsp40-mediated yeast toxicity. S. cerevisiae expressing PfHsp40, growth rescue, ATP luminescence. growth rescue, % at 12.5 µM. 340,000 compounds, 0.68% hits; in the data active = growth rescue above about 28%, passing the limit was not always enough; inconclusive = no clear call, values can overlap the other calls;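 note: yeast W303a lacking pdr1 and pdr3 grown in galactose medium; growth measured after three days at 30 °C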
PrPC surface inh: inhibitors of human cell surface prion protein PrPC; P04156; TR-FRET read-out; inhibition, % at 13.8 µM; 370,000 compounds, 0.43% hits; AID 720596; in the data active = inhibition above about 24%
BJeLR lethal: BJeLR cell viability loss; BJeLR (HRASV12) viability, CellTiter-Glo ATP luminescence, 48 h; AID 1554; 300,000 compounds, 0.17% hits; inhibition, % (test concentration not listed); in the data active = inhibition above about 50%; inconclusive = no clear call, values can overlap the other calls
GDH-TPI counter: inhibits GDH-TPI coupling enzymes, artifact for Mtb FBA screen. GDH-TPI coupled enzyme counterscreen, NADH absorbance. 360,000 compounds, 1.2% hits. AID 588335. inhibition, % at 4.8 µM; in the data active = inhibition above about 30%
PrP UTR inh: inhibition of PrP 5' UTR reporter expression | cell-based PrP 5' UTR mRNA reporter, plate reader | inhibition, % (no concentration beside the values) | 340,000 compounds, 0.35% hits | AID 488862; in the data active = inhibition above about 52%
Hits are given with their value; – = inactive; ? = inconclusive; · = not tested or not shown; + = active, no number. The list is not random: actives were taken first. Their share in the collection is about 4.5%.

SMILES | Mtb FBA inh | PfHsp40 yeast | PrPC surface inh | BJeLR lethal | GDH-TPI counter | PrP UTR inh
Cc1ccc(C(c2cc(Cl)c3cccnc3c2O)N2CCN(C)CC2)cc1 (stereo unspecified) | – | 61 | · | – | – | –
Cc1cc(=O)[nH]c(N/N=C/c2ccc(F)cc2)n1 | – | – | – | – | – | –
COc1ccc(CN2c3ccccc3C(=O)CS2(=O)=O)cc1OC | · | · | – | · | · | ·
CC(/C=N/NC(=O)c1nnn(-c2nonc2N)c1CN1CCCCC1)=C\c1ccccc1 | – | – | – | – | 34 | –
CC(C)(N[C@@H](Cc1ccccc1)C(=O)NCCc1c[nH]c2ccccc12)C(=O)NC1CCCCC1 | · | · | – | · | · | ·
O=C1NC(=S)N/C1=C\c1cccc([N+](=O)[O-])c1 | – | – | – | – | 33.5 | –
CCOCCCn1c(=N)c(C(=O)NCc2ccc3c(c2)OCO3)cc2c(=O)n3ccccc3nc21 | · | · | – | – | · | ·
CCCc1cc(=O)oc2c3c(cc(OCC(=O)NCCCn4ccnc4)c12)OC(C)(C)CC3 | 169.7 | – | – | – | – | –
Cc1cccc(NC(=S)NNC(=O)c2cc3c(s2)CCC(C)C3)c1C (stereo unspecified) | – | 31 | – | – | – | –
COc1ccc(COc2cc(-c3cccc(OC)c3)nc3ccc(N)cc23)cc1 | 54 | – | – | – | – | –
CC(N)c1csc(Nc2ccc(C(=O)NCCO)cc2)n1 (stereo unspecified) | – | · | – | · | – | ·
CCNc1nc(NCC)nc(N/N=C/c2ccc(O)c(O)c2)n1 | – | – | – | – | – | –
CC(=C\C(=O)O)/C(=C/c1ccco1)C(=O)O | – | – | – | – | – | –
COc1ccccc1Oc1c(C)oc2cc(OC(=O)N(C)C)ccc2c1=O | – | 92.8 | – | – | – | –
C=C(Cl)COc1ccc2c(CCC)cc(=O)oc2c1 | – | – | – | – | – | –
Cc1nc2ccc(NC(=S)N3CCCC3)cc2nc1C | – | – | – | – | – | –
CC(=O)Nc1ccc(S(=O)(=O)NC2CC3CCC2C3)cc1 (stereo unspecified) | – | – | – | – | – | –
C=CCN(c1ccccc1)S(=O)(=O)c1ccc(Cl)c(C(=O)OCC(=O)N(C)C2CCS(=O)(=O)C2)c1 (stereo unspecified) | – | – | – | – | – | –
CCS(=O)(=O)NCCc1cc2cc(C)c(C)cc2[nH]c1=O | – | – | – | · | 31 | –
Cn1c(SCC(=O)c2ccc(O)cc2O)nnc1-c1ccccc1 | – | – | – | – | 34 | –
COc1ccc(C=C2OC(=O)C(C(C)=O)=C2O)cc1 | – | · | – | · | 59 | ·
COc1cc(C)ccc1C(=O)N1CCC(Oc2cccnc2)CC1 | · | · | – | · | · | ·
Cn1nc(C(F)(F)F)c(/C=N/OC(=O)c2ccccc2Cl)c1SCc1ccc(Cl)cc1 | – | 51.6 | – | – | – | –
CCCCCn1c(=NC(=O)c2cccnc2)c(C#N)cc2c(=O)n3cccc(C)c3nc21 | 115.6 | – | – | – | – | –
CC(C)(C)c1ccc(OCC(=O)Nc2ccc3c4c(cccc24)C(=O)NC3=O)cc1 | – | – | – | – | – | –
SMILES | Mtb FBA inh | PfHsp40 yeast | PrPC surface inh | BJeLR lethal | GDH-TPI counter | PrP UTR inh
Cc1cc(=O)n2c3c(c4c(cc13)c(CN(C)C)cc(=O)n4C)OC2 | – | – | 40 | · | – | –
COCCCn1cnc2c(c1=O)c1nc3ccccc3nc1n2-c1ccc(C)cc1 | – | – | – | – | – | –
N#CCCN1C(=O)C2(OCCO2)c2ccccc21 | – | – | – | – | – | –
CC(C)(C)OC(=O)NCc1ccccc1/C=C/S(=O)(=O)NCCc1ccccc1 | · | · | – | · | · | ·
C#Cc1ccc(C(=O)Nc2cc(C(N)=O)ccc2N2CCOCC2)cc1 | – | – | – | – | 32 | –
CC(=O)N1[C@@H](CO)[C@@H](c2ccc(-c3cccc(F)c3)cc2)[C@@H]1CNCC1CCC1 | · | · | – | · | · | ·
C/C(CCC1CC(C)OC1=O)=N/Nc1nc(-c2ccccc2)cs1 (stereo unspecified) | – | – | – | – | – | –
S=C(Nc1ccccc1)Nc1ccc(OCc2ccccc2)cc1 | – | – | – | – | – | –
Cc1ccc(S(=O)(=O)/N=C2/NC(=O)/C(=C/c3ccccc3)S2)cc1 | – | – | – | – | 33.8 | –
N#CC1=C(N)SC(N)=C(C#N)C1c1cccc(O)c1 | – | – | 27 | – | – | –
CC(=NNC(=S)N1CC2CCC(CC2)C1)c1ccncn1 | – | 98 | – | · | – | –
COC(=O)[C@]1(CNS(=O)(=O)C2CC2)CC(=O)N(C)[C@@H]1c1ccccc1 | · | · | – | · | · | ·
Oc1ccc(C(=Nc2ccccc2)c2ccccc2)c(O)c1 | – | – | – | · | 45 | –
COC(=O)c1ccccc1-c1ccc(/C=N/NC(N)=O)o1 | – | – | – | – | 32 | –
Cc1ccc(-n2nc(C)cc2Nc2ncc(Cl)cc2Cl)cc1 | – | 93 | – | – | – | –
CC1CC(C)CN(C(=O)c2ccc3c(c2)N(Cc2ccccc2)CCS3)C1 (stereo unspecified) | – | ? | · | – | – | –
CC(C)(C)c1ccc(-c2ncccc2O)cc1 | 169.5 | – | – | · | – | –
CSc1nc(SCC(=O)NCC2CCCO2)c2c3c(sc2n1)CN(C)CC3 (stereo unspecified) | · | · | – | – | · | ·
CCOc1ccccc1N1C(=O)NC(=O)/C(=C/c2ccc3c4c(cccc24)CC3)C1=O | 38 | – | – | – | – | –
Cc1ccc(-n2nc(C)c3c(C)c(CCC(=O)NCc4ccccc4)c(C)nc32)cc1 | – | – | – | – | – | –
Cc1cc(N2CCN(c3ccccc3)CC2)nc2ccccc12 | – | – | – | – | – | –
C=CCNC(=S)N1CCC(Cc2ccccc2)CC1 | – | 90.6 | – | – | – | –
C[C@@H]1CN([C@H](C)CO)C(=O)c2cc(NC(=O)Nc3ccc(F)cc3)ccc2O[C@H]1CN(C)C(=O)Nc1ccc(C(F)(F)F)cc1 | – | 47 | · | · | – | –
COc1cc(NC(=O)C2CCCN(S(=O)(=O)c3ccccc3)C2)cc(OC)c1 (stereo unspecified) | · | · | – | · | · | ·
Cn1nc(-c2ccccn2)nc2c(=O)n(C)c(=O)nc1-2 | – | – | – | – | – | –
COc1cc(NC(=O)C2CCCN(c3ncnc4c3nc3n4CCCCC3)C2)cc(OC)c1OC (stereo unspecified) | – | 44.1 | – | – | – | –
